Our source for the Potency values is PubChem BioAssay (NCATS).

Records with an inconclusive call do not appear. Where a call stands in place of a potency, no number is given. Calls of active or inactive are those of the source. The call rests on the fitted dose curve; in most records, active means well fitted curve in the direction sought with a large enough effect; inconclusive means small, poorly fitted or top-dose-only effect, or another doubt; inactive means no such curve, though single readings can be large; an effect the other way counts as inactive or inconclusive. Peptide text beside a SMILES is read from it.

One assay deals with Cytochrome P450 3A4 (Homo sapiens) (UniProt P08684). Description: qHTS Assay for Inhibitors and Substrates of Cytochrome P450 3A4 (AID 884). Further: nearly all actives have a fitted effect of over 50% in size. The note with it: recombinant CYP3A4, Luciferin-PPXE luminescence; series mostly up to 57.1 µM. The gist of the method: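 20 nM human CYP3A4 with 25 uM Luciferin-PPXE (at KM) in 200 mM KPO4, preincubated 10 min with compound; NADPH regeneration started a 60 min RT reaction. Luciferin detected by luminescence, normalized to 57 uM ketoconazole as full inhibition.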
Sequence of Cytochrome P450 3A4 (Homo sapiens) (P08684 whole entry, looked up): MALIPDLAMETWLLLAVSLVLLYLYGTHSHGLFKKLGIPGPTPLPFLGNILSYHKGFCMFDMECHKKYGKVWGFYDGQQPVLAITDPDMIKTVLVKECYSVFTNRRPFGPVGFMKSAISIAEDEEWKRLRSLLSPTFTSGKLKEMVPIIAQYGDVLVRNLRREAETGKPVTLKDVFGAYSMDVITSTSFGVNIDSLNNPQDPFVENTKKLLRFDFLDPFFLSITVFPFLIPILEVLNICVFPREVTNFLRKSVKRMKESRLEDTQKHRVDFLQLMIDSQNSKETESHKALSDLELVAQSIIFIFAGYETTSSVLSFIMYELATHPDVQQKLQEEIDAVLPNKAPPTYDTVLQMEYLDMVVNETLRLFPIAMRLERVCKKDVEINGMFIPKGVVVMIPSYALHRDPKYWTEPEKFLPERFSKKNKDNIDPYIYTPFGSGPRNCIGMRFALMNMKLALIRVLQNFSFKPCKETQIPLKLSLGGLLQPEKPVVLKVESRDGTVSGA
(In qHTS, concentration-response curves come from the screen itself.)
Consider `O=c1[nH]c(Cl)nc2c1ncn2C1OC(CO)C(O)C1O` (stereo unspecified), for which the Potency entry is “inactive”.

Consider `Nc1nc2c(ncn2C2OC(CO)CC2O)c(=O)[nH]1` (stereo unspecified), for which the Potency result is “inactive”.

With `CS(=O)(=O)c1ccc(C(O)C(CO)NC(=O)C(Cl)Cl)cc1` (stereo unspecified), the Potency result is “inactive”.

For `CC1(C)CC2C1CC[C@]1(C)CCC3C(C(=O)O)CC(=O)O[C@]32C1` (stereo partly specified), the Potency entry is “inactive”.

As to `CC(=O)Oc1ccc2c(c1OC(C)=O)OCC1(O)Cc3c(cc(OC(C)=O)c(OC(C)=O)c3OC(C)=O)C21` (stereo unspecified), the Potency entry was “inactive”.

As for `CC1=CC2C(C(C)C)CCC(C)(O)C2CC1` (stereo unspecified), the Potency result is “inactive”.

For `O=C(/C=C/C(=O)Oc1ccccc1C(=O)O)Oc1ccccc1C(=O)O`, the Potency entry was “inactive”.

Regarding `COc1ccc(-c2oc3c(CC=C(C)C)c(O[C@H]4OC(CO)C(O)C(O)C4O)cc(O)c3c(=O)c2O[C@@H]2OC(C)C(O)C(O)C2O)cc1` (stereo partly specified), the Potency result is “inactive”.

In the case of `C=C1CCC(O)C/C1=C/C=C1\CCC[C@@]2(C)C(C(C)/C=C/C(C)C(C)C)CC[C@@H]12` (stereo partly specified), the Potency result was “inactive”.

Take `CC1O[C@@H](Oc2c(-c3ccc(O)c(O)c3)oc3cc(O)cc(O)c3c2=O)C(O)C(O)C1O` (stereo partly specified): the Potency result was “inactive”.

Regarding `CCOc1ccc(C(=O)c2ccc(O)c(O)c2O)cc1`, the Potency result is “inactive”.

As to `CC(C)CC(NC(=O)CN)C(=O)NC(Cc1ccccc1)C(=O)O` (stereo not drawn) (H-Gly-Leu-Phe-OH; configuration not given here), the Potency entry was “inactive”.

Turning to `CC(=O)Oc1ccc2c(c1)CCC1C2CC[C@]2(C)C(=O)CCC12` (stereo partly specified), the Potency entry is “inactive”.

As for `O=C(O)c1ccc2c(c1)OCO2`, the Potency result was “inactive”.

Turning to `CC(=O)OC1CC[C@@]2(C)C3=CC(=O)[C@]4(C)C(CC5OC6(OCC(C)CC6Br)C(C)C54)C3CC[C@H]2C1` (stereo partly specified), the Potency result was “inactive”.

As to `CC(=O)OC1CC[C@@]2(C)C(CC[C@@]3(C)C2CC=C2C4CC(C)(C)CC[C@]4(C(=O)O)CC[C@@]23C)C1(C)C` (stereo partly specified), the Potency entry is “inactive”.

Turning to `CC(=O)O[C@@]1(C(C)=O)CCC2C3C=C(Cl)C4=CC(=O)C5CC5[C@@]4(C)C3CC[C@]21C` (stereo partly specified), the Potency result is “inactive”.

Take `CC1CC[C@@]2(OC1)OC1CC3C4CC[C@H]5CC(O)CC[C@@]5(C)C4CC[C@]3(C)C1C2C` (stereo partly specified): the Potency result is “inactive”.

As for `COc1ccc(-c2coc3c(OC)c(OC)cc(OC)c3c2=O)cc1`, the Potency result was “inactive”.

Regarding `O=c1[nH]cnc2c1nc(Cl)n2C1OC(CO)C(O)C1O` (stereo unspecified), the Potency result was “inactive”.

Tested on in the next assay: not listed separately
Nature of the assay: Confirmation and Secondary Assay for Modulators of Hemoglobin Beta Chain Splicing at IVS2 654 locus (AID 910).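 Further: HeLa cells stably carrying EGFP split by mutant beta-globin IVS2-654 intron.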 The note with it: HeLa EGFP-654 splicing reporter, GFP fluorescence, 48 h; series mostly up to 46.1 µM. The gist of the method: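 HeLa cells stably expressing EGFP interrupted by β-globin IVS2-654 intron, seeded overnight in Opti-MEM/2% FCS, then treated 2 days at 37 °C. Restored splicing read as total peak GFP intensity per well by laser scanning cytometry (488 nm excitation, 500–520 nm emission); 500 nM antisense PNA as control.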
With `CC(C)C1COc2cc3oc(=O)ccc3cc2O1` (stereo unspecified), the Potency entry was “inactive”.

As to `NC(N)=NCCCC(NC(=O)C(N)Cc1ccc(O)cc1)C(=O)O` (stereo unspecified), the Potency entry is “inactive”.

With `CC1CC[C@@]2(OC1)OC1CC3C4CC[C@@H]5CC(O)CC[C@@]5(C)C4CC[C@]3(C)C1C2C` (stereo partly specified), the Potency result is “inactive”.

For `COc1c2ccccc2nc2occc12`, the Potency result is “inactive”.

For `COc1ccc2c(=O)c(CC(=O)O)coc2c1`, the Potency entry was “inactive”.

`CC1(C)OC2C(CO)OC(n3cnc4c(=O)[nH]cnc43)C2O1` (stereo unspecified): the Potency entry is “inactive”.

Turning to `CCOC(=O)CCCCCCCCCCCCC1C=CCC1` (stereo unspecified), the Potency result was “inactive”.

For the compound `OCc1ccccc1O[C@H]1OC(CO)C(O)C(O)C1O` (stereo partly specified), the Potency entry is “inactive”.

For `COc1ccc(/C=C/c2cc(O)cc(O[C@H]3OC(CO)C(O)C(O)C3O)c2)cc1` (stereo partly specified), the Potency result was “inactive”.

Take `COc1c(O)cccc1O`: the Potency entry is “inactive”.

Regarding `Nc1ncnc2[nH]c(=O)[nH]c12`, the Potency entry was “inactive”.

For `NCC1CCCCC1CC(=O)O` (stereo unspecified), the Potency result was “inactive”.

As for `C#CCCCCCCCCCCCC(=O)CC(O)COC(C)=O` (stereo unspecified), the Potency result is “inactive”.

As to `CCN1CCN(C(=O)NC(C(=O)NC2C(=O)N3C2SC(C)(C)C3C(=O)O)c2ccccc2)C(=O)C1=O` (stereo unspecified), the Potency entry is “inactive”.

As to `CC(=O)N1CCCC1C(=O)O` (stereo unspecified), the Potency result was “inactive”.

On to `COc1c(O)cc2c(c1O)C1OC(CO)C(O)[C@H](O)[C@H]1OC2=O` (stereo partly specified), for which the Potency result is “inactive”.

As to `CC(C)CCCC(C)C1CCC2C3CC[C@H]4CC(=O)CC[C@@]4(C)C3CC[C@@]12C` (stereo partly specified), the Potency entry is “inactive”.

As to `COc1cc(/C=C/C(=O)O)cc(OC)c1OC`, the Potency result is “inactive”.

Regarding `CC(=O)NC(CC(=O)O)C(=O)NC(CCC(=O)O)C(=O)O` (stereo not drawn) (Ac-Asp-Glu-OH; configuration not given here), the Potency result was “inactive”.

Take `CC1(C)OC2C[C@](O)(C(N)=O)C[C@H](O)[C@H]2O1` (stereo partly specified): the Potency entry is “inactive”.

With `O=c1[nH]c(Cl)nc2c1ncn2C1OC(CO)C(O)C1O` (stereo unspecified), the Potency entry is “inactive”.

Turning to `Nc1nc2c(ncn2C2OC(CO)CC2O)c(=O)[nH]1` (stereo unspecified), the Potency result was “inactive”.

For `CS(=O)(=O)c1ccc(C(O)C(CO)NC(=O)C(Cl)Cl)cc1` (stereo unspecified), the Potency result is “inactive”.

On to `CC1(C)CC2C1CC[C@]1(C)CCC3C(C(=O)O)CC(=O)O[C@]32C1` (stereo partly specified), for which the Potency result was “inactive”.

Consider `CC(=O)Oc1ccc2c(c1OC(C)=O)OCC1(O)Cc3c(cc(OC(C)=O)c(OC(C)=O)c3OC(C)=O)C21` (stereo unspecified), for which the Potency result is “inactive”.

Turning to `CC1=CC2C(C(C)C)CCC(C)(O)C2CC1` (stereo unspecified), the Potency entry is “inactive”.
